TEAD-YAP block = TEAD-YAP interaction inhibition | HEK-TIYL cells, TEAD-Gal4/YAP UAS-luciferase luminescence | 640,000 tested, 1.4% active | inhibition, % at 9.12 µM; in the data active means inhibition above about 32%;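 further: 0% = median of test compound wells and 100% = reference inhibitor wells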
GPR151 ag = human GPR151 activation | Q8TDV0 | PathHunter beta-arrestin GPR151 cells, luminescence | activation, % at 11.2 µM | 650,000 tested, 1% active | AID 1508602; in the data active means activation above about 4.9%;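 further: 0% = median of compound wells and 100% = cells with positive control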
MITF inh = human MITF inhibition, primary screen | AlphaScreen MITF homodimerization, bead proximity signal | inhibition, % at 2.6 µM | 650,000 tested, 0.91% active | AID 1259374; in the data active means inhibition above about 50%;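 further: 0% = vehicle wells with protein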
Target sequence (O75030 whole entry, looked up): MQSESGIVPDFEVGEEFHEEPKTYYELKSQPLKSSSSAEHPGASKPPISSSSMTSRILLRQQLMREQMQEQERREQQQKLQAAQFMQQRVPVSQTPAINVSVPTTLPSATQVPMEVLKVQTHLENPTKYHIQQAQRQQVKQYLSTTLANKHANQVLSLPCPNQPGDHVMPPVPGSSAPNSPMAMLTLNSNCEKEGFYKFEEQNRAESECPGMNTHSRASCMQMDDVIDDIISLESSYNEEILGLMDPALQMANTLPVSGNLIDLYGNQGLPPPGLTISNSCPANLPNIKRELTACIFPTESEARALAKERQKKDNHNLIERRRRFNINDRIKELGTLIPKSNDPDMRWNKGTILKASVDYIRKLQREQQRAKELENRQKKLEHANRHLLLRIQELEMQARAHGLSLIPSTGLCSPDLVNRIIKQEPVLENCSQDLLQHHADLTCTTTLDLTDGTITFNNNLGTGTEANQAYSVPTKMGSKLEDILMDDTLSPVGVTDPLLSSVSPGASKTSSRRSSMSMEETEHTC
FBW7 act = activators of human E3 ligase FBW7. normalized activity (activation), % at 26.1 µM. AID 1259310. 650,000 tested, 0.13% active. AlphaScreen FBW7–phospho-cyclin E peptide binding, activator screen; in the data active means normalized activity above about 1.9%;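 further: purified mutant Fbw7 with reduced substrate affinity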
* = called active by the depositor. Hits are enriched below; roughly 3.4% of the tested compounds scored in any of these assays.

SMILES | TEAD-YAP block | GPR151 ag | MITF inh | FBW7 act
Cc1ccc2sc(-c3ccc(NC4=CC(=O)CC(C)(C)C4)cc3)nc2c1 | 53* | 0 | -9 | 0
COc1ccccc1C(=O)NC(=S)Nc1ccccc1 | 36* | -1 | 4 | 0
O=C(c1csc(-c2cc3ccccc3[nH]2)n1)N1CCc2ccccc21 | 40* | 0 | 1 | 0
Cn1c(=NC(=O)c2cccs2)sc2cc3c(cc21)OCCO3 | 26 | 0 | -14 | 0
CCOc1cc(/C=N/NC(=O)Cn2c(-c3nonc3N)nc3ccccc32)ccc1O | 46* | 0 | 6 | 0
Nc1c(C(=O)N2CCOCC2)sc2nc3c(cc12)CCCC3 | 31 | -6 | 15 | 1
COc1cc(Nc2ccnc(N3CCN(c4ccccn4)CC3)n2)cc(OC)c1OC | 36* | 0 | 11 | 0
COc1ccc(Br)cc1/C=C/C(=O)c1ccco1 | 61* | 0 | -4 | 0
c1ccc(-c2nnc3n2CCN(Cc2ccc(N4CCCC4)cc2)CC3)cc1 | 7 | 2 | 10 | 0
CC(c1ccc([N+](=O)[O-])cc1)c1nc(-c2ccccn2)no1 (centres undefined) | 67* | 0 | 7 | 1
Cc1cc(C(=O)NNS(=O)(=O)c2ccc3ccccc3c2)c(C)n1-c1ccccc1 | 20 | 1 | -7 | 0
Nc1nc(NCc2ccccc2)cc(N2CCCC2CO)n1 (centres undefined) | 45* | 1 | -8 | 1
O=C1NC(=O)N(c2ccccc2)C(=O)/C1=C\c1ccc(-c2ccc([N+](=O)[O-])cc2)o1 | -4 | -1 | 2 | 0
Cc1cccc(NC(=O)c2sc3nc(C)cc(C)c3c2N)n1 | 84* | -2 | -14 | 0
COc1cccc(C2C(C#N)=C(N)OC3=C2C(=O)CC(c2ccccc2)C3)c1OC (centres undefined) | 6 | 0 | 26 | 1
COC(=O)C1=C(C)N(C)C(=O)NC1c1ccc(C(=O)OC)cc1 (centres undefined) | 2 | 1 | 15 | 0
Cc1ccc(NC2OC(C)C(O)C(O)C2O)cc1C (centres undefined) | 11 | -2 | 4 | 2.5*
Oc1ccc(CCNc2nc(Nc3ccncc3)nc3c2ncn3-c2ccsc2)cc1 | 56* | -1 | -16 | 0
O=C(CCc1nnc(C2(c3ccc(Cl)cc3)CCC2)o1)NCCCc1cccnc1 | -18 | -1 | -5 | 0
COc1cc(Nc2cc(C)nc(Nc3cccc(N(C)C)c3)n2)cc(OC)c1OC | 48* | 1 | -8 | 0
Cc1ccc2sc(NC(=O)/C=C/C(=O)O)nc2c1 | 14 | -3 | 11 | 0
O=C(O)c1ccc(N=Cc2sc3ccccc3c2O)cc1 | 52* | -4 | -3 | 0
Cc1ccccc1NC(=O)/C(Cl)=C(\Cl)S(=O)(=O)C(C)C | 52* | -1 | -15 | 0
COc1ccc(C(=O)Nn2c(SCC(=O)NC3CCCC3)nc3ccccc3c2=O)cc1 | 79* | 0 | -1 | 0
CN1CC(=O)N2CCN(C(=O)c3cc(Cl)cc(Cl)c3)C[C@@H]2C1=O | 13 | 1 | 30 | 0
SMILES | TEAD-YAP block | GPR151 ag | MITF inh | FBW7 act
CN(C)CCNc1ccnc2c(-c3cc4ccccc4o3)cnn12 | 68* | -2 | -2 | 1
O=C(c1csc(-c2cc3ccccc3[nH]2)n1)N1CCOCC1 | -16 | -1 | 13 | 0
Cc1ccnc(NC(c2cc(C)ccc2O)c2ccc3cccnc3c2O)c1 (centres undefined) | 6 | 0 | 35 | 0
CC1CCCC(N2CCN(C3CCN(Cc4ccccc4)CC3)CC2)C1 (centres undefined) | 12 | 0 | 34 | 0
Clc1cccc(-c2cnc3ccc(NC4CCOCC4)nn23)c1 | 34* | 0 | -11 | 0
O=Cc1s/c(=N\S(=O)(=O)c2ccccc2)n(CCCCl)c1Cl | 45* | -2 | 0 | 0
COc1ccc(CCNc2cc(N3CCN(S(C)(=O)=O)CC3)ccc2[N+](=O)[O-])cc1OC | 60* | 2 | 18 | 0
COC(=O)c1ccc(C2N(O)C3CCCCC3N2O)cc1 (centres undefined) | -16 | 1 | 3 | 0
C=CCn1c(SCC(=O)c2[nH]c(C)c(C(=O)OCC)c2C)nc2sc(-c3ccccc3)cc2c1=O | -30 | 0 | 11 | 1
CCCN1CCN(C(=O)c2c(C)n(CC3COc4ccccc4O3)c(C)cc2=O)CC1 (centres undefined) | -7 | 0 | 5 | 0
Cc1sc2nc(C(C)C)n3c(=O)n(CC(=O)NCc4ccco4)nc3c2c1C | 5 | -1 | 14 | 0
COc1cc(CN2CCc3nncn3CC2)cc2c1OCO2 | 6 | 2 | 0 | 0
COc1cccc(NC(=O)c2oc3ccc(S(=O)(=O)N4CCCCC4)cc3c2C)c1 | 2 | 1 | -2 | 0
O=C(CSc1nc2ccccc2c(=O)n1-c1ccccc1)N1CCN(c2ccc([N+](=O)[O-])cc2)CC1 | 26 | 0 | -4 | 0
CC(=O)N(C1=C(N2CCCC2)C(=O)c2ccccc2C1=O)c1ccc(F)c(F)c1 | 22 | -4 | -18 | 0
COc1ccc(C(=O)Nc2cc(-c3nc4ccccc4o3)ccc2Cl)cc1OC | -2 | 1 | 6 | 0
CCc1ccccc1NC(=O)c1ccc(F)c(S(=O)(=O)N(CCc2ccccc2)Cc2ccccc2)c1 | 6 | 1 | -3 | 0
COc1ccc(CCNC(=O)c2c[nH]c3ccc(S(=O)(=O)N4CCc5ccccc54)cc3c2=O)cc1OC | 35* | 0 | 17 | 0
COc1cc2c(cc1OC)C(c1cccs1)N(C(=O)c1cccnc1)CC2 (centres undefined) | 46* | -2 | 10 | -1
Cc1ccc(OCC(=O)NNC(=O)COc2ccccc2C)cc1 | 8 | 2 | 0 | 0
CCN(Cc1ccccc1)S(=O)(=O)c1ccc(F)c(C(=O)Nc2ccc(F)c(Cl)c2)c1 | 4 | -2 | 13 | 0
CCCNc1nc(-c2ccc(OC)nc2)nc2c1ncn2-c1ccsc1 | 51* | 1 | 7 | 1
O=C(Nc1ccc2oc(-c3cccc4c(Br)cccc34)nc2c1)c1ccccc1[N+](=O)[O-] | 43* | 0 | 2 | 0
CN1C/C(=C\c2ccncc2)C(=O)/C(=C/c2ccncc2)C1 | 95* | 0 | 8 | 0
C=CCONC(=O)Nc1ccc([N+](=O)[O-])cc1 | -1 | 0 | -7 | 0
SMILES | TEAD-YAP block | GPR151 ag | MITF inh | FBW7 act
Cc1[nH]c2ccccc2c(=O)c1C(=O)/C=C/c1ccccc1 | 93* | 0 | -2 | 0
O=[N+]([O-])c1cnc(Nc2ccc(S(=O)(=O)Nc3nccs3)cc2)c([N+](=O)[O-])c1 | 0 | 1 | 9 | 0
COc1cc(-c2cn[nH]c2)cc2c(=O)[nH]c(C(N)c3cccc(Cl)c3)nc12 (centres undefined) | 49* | 3 | 13 | 0
CC(=O)OCC1OC(Nc2ccccc2)C(OC(C)=O)C(OC(C)=O)C1OC(C)=O (centres undefined) | 15 | 1 | 4 | 0
Cc1csc(NC(=O)CSc2nnc(-c3cccnc3)n2-c2ccccc2C)n1 | 62* | 1 | -2 | 0
CCCCSCCCNC(=O)C1=C(C)C(=O)OC12CCC(C)CC2 (centres undefined) | 4 | 2 | -4 | 0
Cn1cc(-c2ccc3cnc(Nc4ccc(-n5cnc(N6CCOCC6)n5)cc4)nc3c2Cl)cn1 | 56* | 0 | 6 | 0
COc1ccccc1-c1cc(C(=O)Nc2cc(OC)c(OC)c(OC)c2)no1 | 46* | 0 | 24 | 0
CC(C)(C)n1nc2c(c1NC(=O)c1cc([N+](=O)[O-])ccc1Cl)CSC2 | 89* | 2 | -7 | 0
COCC(=O)N/N=C(\C)CC(=O)NCc1ccc(OC)cc1 | -14 | -1 | 10 | 2.1*
